Sampled rows, rich in hits. Any-hit rate of the full collection: about 2.4%.
TDP1 block – inhibitors of human tyrosyl-DNA phosphodiesterase TDP1; Q9NUW8; recombinant TDP1, AlphaScreen DNA substrate cleavage; Potency, µM (series often up to 130 µM), for inactives: at the highest dose activity change, negative = inhibition, hits mostly inhibitors; hit rate 0.28% among 350,000; AID 485290; further: on the % scale 0 is the no-effect control and ±100 the full control effect; nearly all actives have a fitted effect of over 40% in size
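Signal: AlphaScreen proximity between streptavidin donor and anti-FITC acceptor beads on intact substrate. Reaction: Tdp1 1 nM, substrate 15 nM final, 5 min RT after 15 min compound preincubation.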
POLB inh – blocks human DNA polymerase beta activity; P06746; Pol beta primer extension/strand displacement, fluorescence kinetic; Potency, µM (doses to about 114 µM), for the others: at the top dose activity change, negative = inhibition, actives largely listed as inhibitors; hit rate 1.3% among 340,000; AID 485314; further: on the % scale 0 is the no-effect control and ±100 the full control effect
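Preincubation: enzyme (10 nM) with compound, 15 min, RT. Reaction: substrate added to 50 nM final. Reads: 0 and 10 min. Analysis: normalized, Hill fit.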
Pol kappa inh – inhibitors of human DNA polymerase kappa; Q9UBT6; purified Pol kappa, fluorescent DNA synthesis assay, 10 min; Potency, µM (top dose mostly 107 µM), inactives show at the highest dose activity, negative = inhibition, most hits filed as inhibitors; hit rate 0.53% among 400,000; further: on the % scale 0 is the no-effect control and ±100 the full control effect
Target sequence (Q9UBT6 whole entry, looked up): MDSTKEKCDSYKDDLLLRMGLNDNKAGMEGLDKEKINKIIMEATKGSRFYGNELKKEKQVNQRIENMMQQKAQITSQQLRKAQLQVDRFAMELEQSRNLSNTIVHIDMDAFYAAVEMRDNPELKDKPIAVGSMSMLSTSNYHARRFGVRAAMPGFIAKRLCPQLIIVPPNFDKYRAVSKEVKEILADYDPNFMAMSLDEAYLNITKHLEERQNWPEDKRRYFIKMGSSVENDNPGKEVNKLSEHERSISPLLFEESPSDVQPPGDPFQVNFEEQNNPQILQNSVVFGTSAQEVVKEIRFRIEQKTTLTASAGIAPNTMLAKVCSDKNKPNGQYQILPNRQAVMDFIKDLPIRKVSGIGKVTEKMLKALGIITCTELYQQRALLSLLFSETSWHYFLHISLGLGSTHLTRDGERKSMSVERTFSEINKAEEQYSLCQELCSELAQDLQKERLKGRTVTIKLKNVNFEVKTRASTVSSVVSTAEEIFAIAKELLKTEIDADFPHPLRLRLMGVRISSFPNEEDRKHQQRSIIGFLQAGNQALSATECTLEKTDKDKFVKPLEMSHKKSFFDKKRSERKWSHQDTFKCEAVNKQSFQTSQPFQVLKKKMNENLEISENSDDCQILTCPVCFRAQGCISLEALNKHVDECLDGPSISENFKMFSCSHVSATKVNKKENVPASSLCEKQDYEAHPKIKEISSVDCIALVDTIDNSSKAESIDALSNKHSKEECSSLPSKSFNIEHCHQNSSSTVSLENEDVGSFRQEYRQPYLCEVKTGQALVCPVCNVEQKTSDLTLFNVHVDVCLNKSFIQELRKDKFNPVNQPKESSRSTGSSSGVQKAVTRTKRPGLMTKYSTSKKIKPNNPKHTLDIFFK
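Readout: fluorescence, taken kinetically at 0 and 10 min. Conditions: 10 nM Pol kappa, 15 min RT compound preincubation, 50 nM substrate final. Controls: enzyme-free buffer wells.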
POLI inh – DNA polymerase iota (human) inhibition; Q9UNA4; Pol iota fluorescent replication assay, 10 min; Potency, µM (titrated, usually from 115 µM), inactives show at the highest dose activity, negative = inhibition, actives largely listed as inhibitors; hit rate 1% among 390,000; AID 588590
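Pol iota at 10 nM preincubated 15 min with compounds at room temperature; reaction started with fluorescent substrate, 50 nM final. Fluorescence read kinetically at 0 and 10 min; buffer-only wells as negative control.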
FEN1 inhibitor – inhibitors of human flap endonuclease 1. P39748. Potency, µM (titrated, usually from 114 µM), for the others: at the top dose activity change, negative = inhibition, usual class: inhibitors. hit rate 0.35% among 390,000. Recombinant FEN1 flap cleavage, fluorescence, 15 min; further: on the % scale 0 is the no-effect control and ±100 the full control effect; nearly all actives have a fitted effect of over 65% in size
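With each library titrated from low to high concentration, compounds met 10 nM FEN1 for 15 min at room temperature before 50 nM substrate was added; readings at 0 and 15 min fed four-parameter Hill curve fits.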
Pol eta inh – DNA polymerase eta (human) inhibition; recombinant Pol eta, fluorescent DNA replication assay; Potency, µM (highest dose often 114 µM), for the others: at the top dose activity change, negative = inhibition, usual class: inhibitors; hit rate 1.2% among 390,000; further: on the % scale 0 is the no-effect control and ±100 the full control effect
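Pol eta at 10 nM preincubated with compounds 15 min at room temperature; reaction started with fluorescent substrate (50 nM final) and read kinetically at 0 and 10 min.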
The depositor's hits bear a star; ? = inconclusive; . = not tested or not shown; ! = a repeat was not active; [ ] = remark or other dose. The call rests on the fitted dose curve; in most records, active means well fitted curve in the direction sought with a large enough effect; inconclusive means small, poorly fitted or top-dose-only effect, or another doubt; inactive means no such curve, though single readings can be large; an effect the other way counts as inactive or inconclusive. Potency means the concentration at half of the fitted maximal effect.

SMILES | TDP1 block | POLB inh | Pol kappa inh | POLI inh | FEN1 inhibitor | Pol eta inh
O=C(Nc1cnn(Cc2ccc(F)cc2)c1)C(c1ccccc1)c1ccccc1 | 5% | 4% | -5% | 79µM* | -1% | -9%
Cc1cc(C)c2cc3c(N)c(C(=O)N4CCOCC4)sc3nc2c1 | -1% | 24% | 2% | 131% | -1% | -17%
COc1ccccc1CNc1ncncc1-c1ccccc1Cl | . | . | -1%[60.1 µM] | . | . | .
CCN(c1ccccc1)S(=O)(=O)c1ccc2[nH]cc(C(=O)NCc3ccc(C)cc3)c(=O)c2c1 | . | ? | -8%[60.1 µM] | 89µM* | 2% | ?
Cc1cccc(N2CCN(C(=O)CCS(=O)(=O)c3ccc(Br)cc3)CC2C)c1 (configuration not stated) | . | 25µM* | 89µM* | 45µM* | -4% | ?
O=Cc1[nH]c2ccccc2c1N(C(=O)CCl)c1ccccc1 | 1% | -10% | -11% | ? | 0% | 20µM*
O=C(O)C(Cc1ccccc1)N1C(=O)/C(=C/c2cccc3ccccc23)SC1=S (configuration not stated) | 5% | 32µM* | . | . | . | .
CCN1C/C(=C/c2ccc(N3CCOCC3)cc2)C(=O)/C(=C/c2ccc(N3CCOCC3)cc2)C1 | 5% | ? | ? | 79µM* | 79µM* | ?
CCCN1Cc2cccc(C(=O)Nc3cc(Cl)ccc3C)c2C1=O | 0% | 13% | -2% | -15% | -17% | 9%
Cc1[nH]n(-c2ccccc2)c(=O)c1C(c1ccc(O)c([N+](=O)[O-])c1)c1c(C)[nH]n(-c2ccccc2)c1=O | . | . | -32% | ? | ? | 28µM*
COc1cccc([C@H]2Oc3ccc(OC)cc3/C(=N\O[C@@H](C)c3cn([C@H](CO)Cc4ccccc4)nn3)[C@@H]2O)c1 | 11%[21 µM] | . | . | . | . | .
CN(C)CCOc1ncnc2c1oc1ccccc12 | 2% | 17% | -3% | 20% | 5% | -15%
COc1ccc(NC(=O)c2cc3cccc(OC)c3oc2=Nc2ccc(C(=O)O)cc2)cc1OC | 5% | ? | -37% | -8% | -30% | 14µM*
Cc1cn([C@@H]2C[C@H](N=[N+]=N)[C@H](CO)O2)c(=O)[nH]c1=O | 6%[56.1 µM] | . | -5%[12 µM] | . | . | .
CNc1c(NC(=O)C2CCC(C)CC2)c(=O)oc2ccccc12 (configuration not stated) | 79µM* | -19% | -5% | -8% | 10% | -3%
CN(CCC#N)C(=O)COC(=O)c1nn(-c2ccccc2)c(=O)c2ccccc12 | 5% | -22% | -17% | 19% | -1% | -8%
Cc1ccc(-c2cc(C(=O)Oc3ccccc3)c3cccc(C)c3n2)cc1 | . | ? | -30% | ? | 0% | 50µM*
O=C(CCCN1C(=O)/C(=C\c2ccccc2)SC1=S)N1CCOCC1 | 9% | . | -16% | 10% | -15% | -5%
COc1cccc2c1Oc1ncccc1N(C(=O)CCC(=O)NCc1cccc(C)c1)C2 | 2% | 27% | -45% | 40µM* | -8% | -7%
Cc1cccc(C(=O)NNC(=S)NC(=O)c2ccccc2)c1 | . | . | -12% | 118% | 0% | 2%
CC(=O)Nc1cccc(NC(=O)CSc2ccc(-c3ccccn3)nn2)c1 | 5% | 25µM* | -20% | 49% | -2% | 13%
Cc1[nH]nc2c1C(c1ccc(-c3ccccc3C#N)o1)C(C#N)=C(N)O2 (configuration not stated) | 2% | 56µM* | 4% | 10% | 2% | 4%
CCc1nnc(NC(=O)c2ccc(Cl)c(S(=O)(=O)N3CCc4ccccc43)c2)s1 | 3% | 20µM* | -24% | ? | -2% | ?
CCOc1cc2c3c(c1)C(C)=CC(C)(C)N3C(=O)C2=O | 7% | 0% | 7% | 28% | -18% | -9%
CCc1cc(=O)oc2cc(C)c3c(-c4ccc(F)cc4)coc3c12 | . | 9% | -6% | -2% | -16% | -12%
SMILES | TDP1 block | POLB inh | Pol kappa inh | POLI inh | FEN1 inhibitor | Pol eta inh
O=C(N/N=C/C(Br)=C\c1ccccc1)c1n[nH]c2c1CCC2 | 4% | 1% | -1% | 25µM* | -11% | -6%
O=C(NN=C1CCCC1)c1cc(O)cc(O)c1 | 18µM* | 20µM* | ? | 35µM* | -26% | 50µM*
Cc1ccc(Cl)cc1-n1ncc2c(N3CCC(C)CC3)ncnc21 | 3% | 10% | -4%[60.1 µM] | -15% | -13% | -28%
CCn1c(=O)c2sccc2n2c(CCC(=O)NCc3ccc(Cl)cc3)nnc12 | 1% | 17% | 14% | -3% | -2% | 3%
CO/N=C(/C)CCC(=O)OC[C@@H]1O[C@H](c2ccccc2)C=C[C@@H]1Oc1ccc(OC)cc1 | 1%[21 µM] | . | . | . | . | .
CCCc1ccc(OCc2nc(-c3ccc(NC(=O)c4ccco4)cc3)no2)cc1 | ? | 35µM* | -4% | ? | 6% | -10%
Cc1ccc(/C=C2\SC(=S)N(CC3CCCO3)C2=O)o1 (configuration not stated) | 11% | 20µM* | ? | ? | -20% | ?
CC(C)c1ccc(/C=N/NC(=O)c2cc(-c3cccc([N+](=O)[O-])c3)n[nH]2)cc1 | . | 22µM* | -18% | ? | 5% | ?
C/C=C\C=C/C(=O)Nc1cccc(C2=NOC3(C2)C[C@H](C(N)=O)N(C(=O)CC)C3)c1 (some centres not stated) | -7% | -2% | -4% | ? | 2% | ?
O=C(NCc1ccccc1F)C1CCCN(S(=O)(=O)c2ccc(-n3cnnn3)cc2)C1 (configuration not stated) | -4%[0.0935 µM] | -23% | -5% | 26% | -1% | -2%
CC(=O)c1ccc(S(=O)(=O)Nc2ccc(C(=O)N(C)CC(=O)Nc3cccc(C)c3C)cc2)cc1 | 3% | . | ? | ? | -13% | 32µM*
COn1c(=O)c(=O)n(O)c2ccccc21 | -1% | 0% | -20% | -3% | -18% | 1%
CCC(/C=C/C(C)C1CCC2C3CC=C4CC(O)CC[C@@]4(C)C3CC[C@@]12C)C(C)C (some centres not stated) | 2% | . | -5%[60.1 µM] | . | . | .
COc1ccc(/C=N/Nc2cc(C)nc3c(C)cccc23)cc1 | 3% | 25µM* | -18% | -13% | 18µM* | ?
O=C1C=CC2(O[C@H](c3ccccc3)[C@@H](c3ccccc3)O2)[C@H](Sc2ccccc2O)C1 | . | . | -3% | 22µM* | -2% | ?
Cc1occc1C(=O)NCc1ccco1 | . | 32µM* | -30% | ? | 3% | ?
CNS(=O)(=O)c1ccc2nc(NC(=O)/C=C/c3ccco3)sc2c1 | ? | ? | ? | 50µM* | -24% | -1%
O=S(=O)(c1ccc2c(c1)OCCO2)N1CCN(S(=O)(=O)c2ccc3c(c2)OCCO3)CC1 | 0% | . | . | . | . | .
COc1ccc(C(=O)O/N=C(\C)c2nccs2)cc1 | 5% | 1% | 4% | 46% | 8% | -13%
O=[N+]([O-])c1cc2c(cc1CN1CCN(CCOCCO)CC1)OCO2 | . | 19% | ? | 7.9µM* | ? | -2%
N#Cc1ccccc1-c1nc(NCCN2CCOCC2)c2ccccc2n1 | . | . | 4%[60.1 µM] | . | . | .
O=C(CCS(=O)(=O)c1ccc(Br)cc1)NC1CCCCCC1 | 1% | ? | -4% | 15% | -1% | 25µM*
